{"source": "PubChem BioAssay (NCATS)", "note": "Inconclusive results are not listed. Calls of active or inactive are those of the source. Calls come from the whole dose curve. Starred links: 1 amine or outer side, 2 acyl side, 3 side chain; linkers in the order of their positions; H or OH if unused. Non-standard residues stand in square brackets, D forms with d. Residues, ends and D or L forms follow the SMILES beside them. ξ: configuration not given here. X4 = O=C(C1CC2(c3ccc(O)cc3)c3ccccc3NC2N1[*:1])[*:2]; ξW = NC(Cc1c[nH]c2ccccc12)C(=O)O; ξY = NC(Cc1ccc(O)cc1)C(=O)O", "data": [{"assay": "qHTS for inhibitors of Rabies Virus screened against the NCATS CANVASS Library (AID 1347402)", "conditions": "Rabies virus infection cell assay; series mostly up to 45.9 µM", "values": [{"molecule": "CC[C@H](C)[C@H](NC(=O)C(Cc1ccc(O)cc1)NC(=O)C(Cc1c[nH]c2ccccc12)NC(=O)[C@H](C)N)C(=O)N1C(C(=O)NC(Cc2ccc(O)cc2)C(=O)O)CC2(c3ccc(O)cc3)c3ccccc3NC12", "note": "(some centres not stated) (H-A[ξW][ξY]I[X4][ξY]-OH)", "outcome": "inactive"}, {"molecule": "CC1=CC[C@@]2(C[C@@H]1O)[C@@H](C(=O)O)CC[C@H]2C(C)C", "outcome": "inactive"}, {"molecule": "C[C@H](CCC(O)C(C)(O)CO)[C@@]1(O)CC[C@@]2(C)C3=C(CC[C@@]21C)[C@@]1(C)CCC(OC(=O)CCC(=O)O)C(C)(C)[C@@H]1CC3", "note": "(some centres not stated)", "outcome": "inactive"}, {"molecule": "CC1(C)C=Cc2c(ccc3c2OC[C@@H](c2ccc(O)cc2O)C3)O1", "outcome": "inactive"}, {"molecule": "C[C@@H](CCC[C@]1(C)C(=O)C=C[C@]23C[C@H]4C[C@H](O[C@@]4(C)C2)C31)C(=O)N[C@@H](CO)C(=O)O", "note": "(some centres not stated)", "outcome": "inactive"}, {"molecule": "C[C@@H]1O[C@@H](O[C@@H]2[C@@H](O)[C@H](O[C@@H]3[C@@H](O)[C@@H](O)C(O[C@H]4[C@H](OC(=O)[C@]56CCC(C)(C)C[C@H]5C5=CCC7[C@@]8(C)C[C@H](O)[C@H](O[C@@H]9C[C@H](CO)[C@@H](O)[C@H](O)[C@H]9O)[C@@](C)(CO)C8[C@H](O)C[C@@]7(C)[C@]5(C)CC6)OC[C@H](O)[C@@H]4O)O[C@H]3C)OC[C@H]2O)[C@H](O)[C@H](O)[C@H]1O", "note": "(some centres not stated)", "outcome": "inactive"}, {"molecule": "C=C1C[C@@]23C=CC(=O)[C@@](C)(CCC(=O)Nc4c(OC5O[C@H](CO)[C@@H](O)[C@H](O)[C@H]5O)ccc(C(=O)O)c4O)C2C[C@@H]1CC3", "note": "(some centres not stated)", "outcome": "inactive"}]}]}
